These results are taken from PubChem BioAssay AID1949 (Southern Research Institute, 2009).

The campaign covered roughly 100,000 compounds. About 1,600 (1.6%) were called active. About 3% were inconclusive and are not listed. The rule behind the calls is not given here. Not all results are given here.

As usually defined, the inhibition is the change of the read-out against control, counted positive when it falls.

The nature of this experiment: Confirmatory growth inhibition assay against Mycobacterium tuberculosis H37Rv, potency (AID 1949).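 For inhibition: bacteria grown 7 days with compound before Alamar blue readout; 0% = untreated bacteria wells and 100% = bacteria with saturating antibiotic.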 The conditions noted are these: M. tuberculosis H37Rv growth inhibition; active compounds read high, concentration not given here.
`O=C(Nc1nc(-c2ccc(F)cc2)cs1)c1cccc2ccccc12`: the inhibition is 32.4% (inactive).

Take `CCn1c(/C=C/c2ccco2)nc2ccccc21`: the inhibition result was “inactive”.

Consider `COc1ccc(OC)c(N(CC(=O)Nc2ccccc2SC)S(=O)(=O)c2ccccc2)c1`, for which the inhibition was 13.5% (inactive).

Take `Cc1ccc(NS(=O)(=O)c2ccc(NS(=O)(=O)c3c(C)cc(C)cc3C)cc2)cc1`: the inhibition entry is “inactive”.

With `COc1ccc(NC(=O)c2c(NC(=O)c3ccccc3F)sc3c2CCC3)cc1`, the inhibition entry was “inactive”.

For `CCOC(=O)c1ccc(Oc2nc(NCc3ccccc3)nc(N(C)C)n2)cc1`, the inhibition result is “inactive”.

With `COC(=O)CSc1nc(C23CC4CC(CC(C4)C2)C3)cc(C(F)(F)F)c1C#N`, the inhibition is 1.01% (inactive).

Turning to `CCn1c(CC(=O)Nc2cccc(OC)c2)nnc1SCC(=O)c1ccc(Br)cc1`, the inhibition entry is “inactive”.

Turning to `Cc1cccc(NC(=O)c2sc3cccc(Cl)c3c2Cl)c1`, the inhibition result was “inactive”.

On to `C=CCN(CC=C)CC(O)Cn1c(C)c(C)c2ccccc21` (stereo not drawn), for which the inhibition entry was “inactive”.

With `CCOC(=O)c1cc(-c2ccccc2)sc1NC(=O)c1ccccc1Br`, the inhibition entry is “inactive”.

Take `O=C(Nc1c(C(=O)N2CCCCCC2)cnn1-c1ccccc1Cl)c1ccccc1Cl`: the inhibition result was “inactive”.

On to `CCCc1ccc(C(C)NC(=O)c2ccc(C)s2)cc1` (stereo not drawn), for which the inhibition entry was “inactive”.

For `O=C(NCCc1ccccc1)Nc1cccc2ccccc12`, the inhibition result is “inactive”.

For the compound `COCCNCCCCOc1ccc(C)cc1[N+](=O)[O-]`, the inhibition entry is “inactive”.

As for `Cc1ccc(NC(=O)CCc2ccc(S(=O)(=O)NCCc3ccccc3)cc2)cc1C`, the inhibition entry is “inactive”.

`CCOC(=O)N1CCN(C(=O)c2ccc(I)cc2)CC1`: the inhibition entry was “inactive”.

On to `CC1=C(C(=O)Nc2ccccc2)C(c2ccc(I)cc2)NC(=O)N1` (stereo not drawn), for which the inhibition result was “inactive”.

In the case of `CCOc1cc(CNC(CC)CO)c(Cl)cc1OCC(N)=O` (stereo not drawn), the inhibition result is “inactive”.

Turning to `OCCNc1nc2ccccc2n1-c1ccccc1`, the inhibition is 1.48% (inactive).

For the compound `O=C(CCCn1c(=S)[nH]c2ccccc2c1=O)N1CC=C(c2ccccc2)CC1`, the inhibition result is “inactive”.

For `Cc1ccc(C(=O)Nc2ccc(C(=O)NCCCC(=O)O)cc2)o1`, the inhibition is 4.21% (inactive).

For `CS(=O)(=O)N(CC(=O)Nc1ccccc1Cl)c1cccc([N+](=O)[O-])c1`, the inhibition entry was “inactive”.

Regarding `O=C1c2ccccc2C(=O)N1c1nnc(Sc2ccc([N+](=O)[O-])c3cccnc23)s1`, the inhibition entry was “inactive”.

Regarding `OC(c1ccccc1)c1nc2ccccc2n1Cc1cccc(Cl)c1` (stereo not drawn), the inhibition result was “inactive”.

On to `CC(C)c1ccccc1NC(=O)COc1ccc(-c2ccccc2)cc1`, for which the inhibition entry was “inactive”.

`COC(=O)C1C(=O)OC(C)(C)C2CCC(C)CC12` (stereo not drawn): the inhibition entry was “inactive”.

In the case of `COc1ccc(N2C(=O)CC(N3CCN(CC(=O)NC(C)C)CC3)C2=O)cc1` (stereo not drawn), the inhibition entry was “inactive”.

Consider `CCOC(=O)N1CCN(C(=O)COc2cccc(C)c2C)CC1`, for which the inhibition result is “inactive”.

Turning to `Cc1c(Cl)cccc1N1CC(O)=C(c2nc3ccccc3s2)C1=N`, the inhibition is 3.11% (inactive).

With `COC(=O)c1noc(-c2ccc(F)cc2)n1`, the inhibition entry was “inactive”.

Consider `O=S(=O)(NCCC1=CCCCC1)c1ccccc1`, for which the inhibition entry was “inactive”.

Take `O=C1OCCC1Sc1nnc(-c2ccc(Br)cc2)o1` (stereo not drawn): the inhibition result is “inactive”.

On to `CC(=O)Nc1ccc(NC(=O)C(C)Oc2ccc(Cl)c(C)c2)cc1` (stereo not drawn), for which the inhibition result was “inactive”.

Regarding `CCOc1ccccc1OCCOCCNCc1ccccc1`, the inhibition entry was “inactive”.

`CCN(C(=O)c1ccccc1Br)c1ccccc1C`: the inhibition is 8.56% (inactive).

As to `Fc1c(F)c(F)c(Cn2ccc(NC(=S)Nc3ccccc3C(F)(F)F)n2)c(F)c1F`, the inhibition entry was “inactive”.

With `Cc1nc(SCc2cccc(C(=O)O)c2)nc2c1CCCC2`, the inhibition result was “inactive”.

As for `O=C(O)c1ccccc1-c1nc(-c2ccccc2F)no1`, the inhibition result was “inactive”.

Consider `S=C(NCc1ccccc1)Nc1c(Cl)cccc1Cl`, for which the inhibition entry is “inactive”.

In the case of `CC1(C)CC(=O)CC(C)(C)N1OC(=O)c1ccncc1`, the inhibition entry was “inactive”.

Regarding `CCOC(=O)c1ccc(NC(=O)CSc2nnc(-c3ccccc3Cl)n2CC)cc1`, the inhibition entry was “inactive”.

For `CCOc1cc(C)c(S(=O)(=O)NCc2cccnc2)cc1C`, the inhibition entry was “inactive”.

For the compound `COc1cc(S(=O)(=O)NC2CCCCC2)ccc1Cl`, the inhibition entry is “inactive”.

For the compound `CCOC(=O)c1ccc(COC(=O)c2ccc(C=O)cc2)cc1`, the inhibition was 2.19% (inactive).

On to `CCn1c(CNC(=O)c2cccs2)nnc1SCC(=O)Nc1ccc(Br)cc1F`, for which the inhibition result was “inactive”.

Consider `CCc1cccc(C)c1NC(=O)CN(c1cccc(Br)c1)S(C)(=O)=O`, for which the inhibition entry was “inactive”.

Regarding `CC(C)CNC(=O)c1ccccc1NC(=O)CCSc1ccccc1`, the inhibition entry was “inactive”.

In the case of `O=C1C2C3C=CC(C3)C2C(=O)N1CCC(=O)N1c2ccccc2Sc2ccccc21` (stereo not drawn), the inhibition entry was “inactive”.

Consider `COc1cccc2cc(-c3nnc(SCC(=O)Nc4cccc(SC)c4)n3C)oc12`, for which the inhibition was 1.86% (inactive).

On to `CCOc1ccc(N(CC(N)=O)S(=O)(=O)c2ccc(OC)c(OC)c2)cc1`, for which the inhibition result is “inactive”.

Turning to `COC(=O)c1ccc(NC(=O)CN(Cc2ccccc2)S(C)(=O)=O)cc1`, the inhibition entry is “inactive”.

In the case of `O=S(=O)(c1cccc(S(=O)(=O)N2CCCC2)c1)N1CCCC1`, the inhibition entry is “inactive”.

Take `COc1ccc([N+](=O)[O-])cc1NC(=O)C1CC(=O)N=C(N)S1` (stereo not drawn): the inhibition was 0.16% (inactive).

Take `COc1ccc(N(CC(=O)Nc2ccc(F)cc2F)S(=O)(=O)c2ccc(C)c([N+](=O)[O-])c2)cc1`: the inhibition result is “inactive”.

For `O=S(=O)(c1ccccc1)c1ccc(COc2cccc3cccnc23)cc1`, the inhibition was 1.33% (inactive).

As for `COc1ccc(CNC2C3CC4CC(C3)CC2C4)cc1` (stereo not drawn), the inhibition entry is “inactive”.

Take `COC(=O)c1ccc(SC2CCCCC2)c([N+](=O)[O-])c1`: the inhibition entry was “inactive”.

Regarding `C=CCn1c(COc2ccc(C)cc2OCC)nnc1SCC(=O)Nc1cc(C(F)(F)F)ccc1Cl`, the inhibition is 1.26% (inactive).

Consider `COc1ccccc1CNC(=S)Nc1ccc(OC)c(OC)c1`, for which the inhibition result is “inactive”.

Consider `Cc1cccc2c(N=NC(=O)c3cccnc3)c(O)[nH]c12`, for which the inhibition result was “inactive”.

Take `CC(Sc1ccc(Cl)cc1)C(=O)Nc1ccccc1C(=O)O` (stereo not drawn): the inhibition entry was “inactive”.

`COc1ccccc1OCCCSc1nc2sc(C)c(C)c2c(=O)n1-c1ccccc1`: the inhibition entry was “inactive”.

`Cc1cc(C)c(C#N)c(SCC(=O)Nc2sc3c(c2C#N)CCC3)n1`: the inhibition result is “inactive”.

As for `O=C(NCCSC1CCCCC1)c1ccc(-c2ccccc2)cc1`, the inhibition result was “inactive”.

With `CSc1nc(C)c(Oc2ccccc2)c(=O)n1C`, the inhibition is 8.91% (inactive).

Consider `CSc1ccc(-c2nnn(CC(=O)Nc3ccc4c(c3)OCO4)n2)cc1`, for which the inhibition result was “inactive”.

Consider `COc1cc(/C=C2/SC(=O)N(CC(=O)O)C2=O)cc(OC)c1OC`, for which the inhibition entry is “inactive”.

Turning to `CS(=O)(=O)N(CC(=O)NC1CCCCCC1)c1ccccc1F`, the inhibition entry was “inactive”.

Take `CCn1c(SCC(=O)Nc2ccc3c(c2)OCO3)nnc1-c1ccccc1`: the inhibition was 4.1% (inactive).

For the compound `CN(c1cccc(NC(=O)c2ccccc2N(Cc2ccccc2)S(=O)(=O)c2ccccc2)c1)S(C)(=O)=O`, the inhibition result is “inactive”.

In the case of `Cc1ccc(F)cc1NC(=O)CSc1ccc(Br)cc1`, the inhibition was 36% (inactive).

In the case of `O=C(Oc1ccc2c3c(c(=O)oc2c1)CCC3)c1cccc(Cl)c1`, the inhibition entry was “inactive”.

For the compound `Cc1ccc(-c2csc(NC(=O)CSc3ccc(Br)cc3)n2)cc1`, the inhibition result is “inactive”.

As for `C=CCOc1ccc(C2C(C(=O)c3cccs3)=C(O)C(=O)N2CCN(CC)CC)cc1OC` (stereo not drawn), the inhibition result was “inactive”.

Turning to `CC(=O)C(C)n1c(=O)oc2ccc(Cl)cc21` (stereo not drawn), the inhibition is 0.0633% (inactive).

For the compound `Cc1cccc2c1N(C)C(=O)C2(O)CC(=O)c1ccco1` (stereo not drawn), the inhibition entry was “inactive”.

Take `Cc1ccc(NC(=O)COc2ccc3c(C)c(Cc4ccccc4)c(=O)oc3c2C)cc1`: the inhibition entry is “inactive”.

For `CCCCOc1ccc(C2C(C(=O)c3ccco3)=C(O)C(=O)N2CCOC)cc1OC` (stereo not drawn), the inhibition result is “inactive”.

As for `CCC(C)n1[nH]c(=O)c2c1NC(=O)CSC2c1ccc(Cl)cc1Cl` (stereo not drawn), the inhibition is 2.1% (inactive).

Regarding `Cc1ccc(S(=O)(=O)N(C)CC(=O)NCCCc2ccccc2)cc1`, the inhibition result is “inactive”.

Regarding `Cc1ccc(OCCCCCNCCO)cc1C`, the inhibition result was “inactive”.

As to `CC(=O)Nc1ccc(S(=O)(=O)Nc2ccc(Cc3ccncc3)cc2)cc1`, the inhibition result was “inactive”.

On to `COc1cc(OC)cc(C(=O)Nc2ccc(C(F)(F)F)cc2)c1`, for which the inhibition entry is “inactive”.

Consider `CSc1cccc(NC(=O)CCSc2ccc(Cl)cc2)c1`, for which the inhibition entry was “inactive”.

Take `N#Cc1ccc(Oc2ccc(NC(=O)C3CC=CCC3C(=O)O)cc2)cc1` (stereo not drawn): the inhibition entry is “inactive”.

`CN(C(=O)CN1C(=O)c2ccccc2C1=O)C1CCCCC1`: the inhibition result was “inactive”.

For the compound `COc1ccc(OCCN(C)Cc2ccccc2)cc1`, the inhibition result was “inactive”.

Regarding `Cc1cc(S(=O)(=O)N2CCOCC2)ccc1F`, the inhibition entry is “inactive”.

Regarding `COc1ccc(Cl)cc1S(=O)(=O)Nc1ccccc1C`, the inhibition is 4.41% (inactive).

For the compound `CCN(CC)C(=O)c1ccc(NC(=O)c2ccccc2I)cc1`, the inhibition entry is “inactive”.

Consider `Cc1cc(=O)oc2cc(Oc3nnnn3-c3ccccc3)ccc12`, for which the inhibition result is “inactive”.

As for `CCOc1ccc(NC(=O)Nc2ccc(C)cc2Br)cc1`, the inhibition entry was “inactive”.
